Inconclusive results are not listed. Entries that show only a call come without a potency. The source made the active and inactive calls. Calls come from the whole dose curve; as a rule, active = well fitted activation curve with a large enough effect; inconclusive = small, poorly fitted or top-dose-only effect; inactive = no such curve, though single readings can be large or run the other way.
Assay: Activators of T cell receptors: Hit Validation
Settings: primary human leukocytes, cytokine release by HTRF, 48 h, TCR-stimulated with anti-CD3 beads; series mostly up to 46.1 µM
Summary of the method: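 Readout is IL-2 secretion by HTRF, measured after 48 hr in which primary human leukocytes received compound together with a-CD3 beads as the only TCR stimulus.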
Potency is the fitted concentration of half-maximal effect.

Row | SMILES | Potency
1 | CCOC(=O)c1c(C)[nH]c(C(=O)OCC(=O)Nc2ccccc2)c1C | inactive
2 | CCC(=C/c1sc2ccc3ccccc3c2[n+]1C)/C=C1\Sc2ccc3ccccc3c2N1C | 9.96 µM (active)
3 | CCN(CC(=O)Nc1ccccc1C(F)(F)F)C(=O)c1ccccc1Sc1ccccc1C#N | inactive
4 | O=C(OCc1cc(=O)n2cc(Br)ccc2n1)C1COc2ccccc2O1 (stereo not drawn) | inactive
5 | COc1ccccc1CNC(=O)CSc1ccc(Br)cc1 | inactive
6 | O=C1C=C(NCCc2ccccc2)C2(CCCCC2)O1 | inactive
7 | CC(=O)Nc1nnc(S(N)(=O)=O)s1 | inactive
8 | COc1ccc(S(=O)(=O)N2CCN(C(=O)CCc3c[nH]c4ccccc34)CC2)cc1 | inactive
9 | N#Cc1ccc(CN2CCN(C(=O)c3ccc(S(=O)(=O)NCc4ccco4)cc3)CC2)cc1 | inactive
10 | COc1ccccc1C(=O)NCCC(=O)N1CCN(S(=O)(=O)c2cccc(Cl)c2)CC1 | inactive
11 | Oc1ccc(/C=N\Nc2nncc(-c3ccccc3)n2)cc1 | inactive
12 | CN(C)c1ccc(N/C(N)=N/c2nc(C(F)(F)F)cc(C(F)(F)F)n2)cc1 | inactive
13 | COc1ccc(C(=O)COC(=O)c2sc(C)nc2C)cc1OC | inactive
14 | Cc1ccc(NC2=CC(=O)C(=O)c3ccccc32)c(C)c1 | inactive
15 | CCCn1c(-c2ccccc2)nc2c(=O)n(C)c(=O)[nH]c21 | inactive
16 | Cc1nn(Cc2ccccc2)c(C)c1C(=O)N1CCN(S(=O)(=O)/C=C/c2ccccc2)CC1 | inactive
17 | Cc1noc(C)c1C(=O)OC(C)C(=O)N1CCc2ccccc21 (stereo not drawn) | inactive
18 | C=C(C)C(=O)OCC(C)C | inactive

Reference: PubChem BioAssay AID624298 (National Center for Advancing Translational Sciences (NCATS), 2012)
